The nature of assay [1]: qHTS assay to identify small molecule antagonists of the glucocorticoid receptor (GR) signaling pathway - cell viability counter screen (AID 720693). Further: nearly all actives have a fitted effect of over 55% in size. Further: potency means the concentration at half of the fitted maximal effect.
The nature of assay [2]: qHTS assay for identifying genotoxic compounds that show differential cytotoxicity against isogenic chicken DT40 cell lines with known DNA damage response pathways - wild type cell line (AID 743012). Further: nearly all actives have a fitted effect of over 60% in size. Further: potency means the concentration at half of the fitted maximal effect. The essentials:
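Endpoint: CellTiter-Glo luminescence, 30 min RT. Cells: wild type DT40, 300/well. Exposure: compounds in DMSO, 40 h, 37 C/5% CO2, after ~0.5 h pre-incubation.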
(Quantitative high-throughput screening tests each substance at several concentrations.)

Assay [3] is described as follows: qHTS assay for identifying genotoxic compounds that show differential cytotoxicity against isogenic chicken DT40 cell lines with known DNA damage response pathways - Rev3 mutant cell line (AID 743014). Further: nearly all actives have a fitted effect of over 55% in size. Further: potency means the concentration at half of the fitted maximal effect.
Assay [4] is described as follows: qHTS assay to identify small molecule antagonists of the androgen receptor (AR) signaling pathway - cell viability counter screen (AID 743033; further: nearly all actives have a fitted effect of over 45% in size; further: potency means the concentration at half of the fitted maximal effect).
Assay [5] in a line: qHTS assay to identify small molecule antagonists of the androgen receptor (AR) signaling pathway using the MDA cell line - cell viability counter screen (AID 743041; further: nearly all actives have a fitted effect of over 45% in size; further: potency means the concentration at half of the fitted maximal effect). The essentials:
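qHTS viability read-out; MDA-kb2 AR-luc; R1881-stimulated; 16 h exposure at 37C, 0% CO2; CellTiter-Fluor, 30 min; fluorescence intensity.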

Assay [6] deals with Androgen receptor (Homo sapiens) (UniProt P10275). The assay is described as follows: qHTS assay to identify small molecule agonists of the androgen receptor (AR) signaling pathway using the MDA cell line (AID 743040; further: nearly all actives have a fitted effect of over 20% in size; further: potency means the concentration at half of the fitted maximal effect). The following applies: MDA-kb2 AR-luc cells, MMTV luciferase, 16 h; activity change: at 70.3 µM (top of the series), stronger effect = higher value. The procedure, abridged: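 Agonist activity is measured as luciferase luminescence in human MDA-kb2 cells whose MMTV reporter responds to both AR and GR. Compounds in DMSO incubate 16 h at 37C, 0% CO2, and ONE-Glo is read after 30 min.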
Chain of Androgen receptor (Homo sapiens) (P10275 whole entry, looked up): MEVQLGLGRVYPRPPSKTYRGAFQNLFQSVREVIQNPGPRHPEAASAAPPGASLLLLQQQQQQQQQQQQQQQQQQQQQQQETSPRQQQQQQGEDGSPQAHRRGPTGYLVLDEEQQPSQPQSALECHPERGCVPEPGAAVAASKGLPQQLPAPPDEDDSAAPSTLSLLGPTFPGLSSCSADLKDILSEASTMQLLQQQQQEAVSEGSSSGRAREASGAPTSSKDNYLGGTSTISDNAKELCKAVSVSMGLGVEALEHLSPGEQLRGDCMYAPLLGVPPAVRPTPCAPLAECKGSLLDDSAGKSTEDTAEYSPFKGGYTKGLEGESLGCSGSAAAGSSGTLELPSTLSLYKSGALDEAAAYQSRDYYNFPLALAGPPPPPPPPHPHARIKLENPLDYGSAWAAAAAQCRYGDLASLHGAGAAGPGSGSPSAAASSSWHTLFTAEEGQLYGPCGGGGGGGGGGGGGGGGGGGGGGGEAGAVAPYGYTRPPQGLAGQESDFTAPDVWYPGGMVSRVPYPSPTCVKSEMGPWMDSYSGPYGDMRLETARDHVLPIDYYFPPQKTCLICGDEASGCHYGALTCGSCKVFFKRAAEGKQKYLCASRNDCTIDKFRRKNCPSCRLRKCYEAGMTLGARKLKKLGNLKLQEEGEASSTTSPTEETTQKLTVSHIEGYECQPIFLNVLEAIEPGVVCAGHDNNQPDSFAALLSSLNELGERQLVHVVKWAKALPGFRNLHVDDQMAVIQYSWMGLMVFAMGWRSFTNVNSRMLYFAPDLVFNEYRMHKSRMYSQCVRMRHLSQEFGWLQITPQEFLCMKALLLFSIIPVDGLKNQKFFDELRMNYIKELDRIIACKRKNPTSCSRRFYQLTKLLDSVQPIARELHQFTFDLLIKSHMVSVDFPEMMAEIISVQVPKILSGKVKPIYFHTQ

Assay [7] shares this target. The assay is described as follows: qHTS assay to identify small molecule antagonists of the androgen receptor (AR) signaling pathway using the MDA cell line (AID 743042; further: nearly all actives have a fitted effect of over 55% in size; further: potency means the concentration at half of the fitted maximal effect). The essentials: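 MDA-kb2 cells (human breast carcinoma, stably carrying an MMTV-luciferase reporter responsive to AR and GR) were plated at 3,000 cells/well and preincubated 5 hr at 37C, then given compound plus R1881 agonist for 16 h. ONE-Glo luminescence was read.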

Assay [8] is described as follows: qHTS assay for identifying genotoxic compounds that show differential cytotoxicity against isogenic chicken DT40 cell lines with known DNA damage response pathways - Rad54/Ku70 mutant cell line (AID 743015). Further: nearly all actives have a fitted effect of over 60% in size. Further: potency means the concentration at half of the fitted maximal effect.
Assay [9] deals with Androgen receptor (Homo sapiens) (UniProt P10275). The assay is described as follows: qHTS assay to identify small molecule antagonists of the androgen receptor (AR) signaling pathway (AID 743035; active means well fitted inhibition curve with a large enough effect in the signal ratio in the repeat runs, not every such curve was filed as active; the % refers to the signal ratio). The essentials:
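R1881 agonist challenge of a HEK293 UAS-beta-lactamase AR reporter line in the presence of compound (16 h, 37C); signal taken as FRET fluorescence after 2 h with LiveBLAzer B/G substrate at room temperature.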

For assay [10] the target is unchanged. The assay is described as follows: qHTS assay to identify small molecule agonists of the androgen receptor (AR) signaling pathway (AID 743036; active means well fitted activation curve with a large enough effect in the signal ratio in the repeat runs, with a control signal flat, not every such curve was filed as active; the % refers to the signal ratio). The essentials:
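Beta-lactamase under UAS control, stably integrated in HEK293 GripTite cells, reports receptor activation. After 16 h compound treatment, cells received FRET substrate for 2 h at room temperature before fluorescence reading.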

This note sets out measurements from PubChem BioAssay (Tox21).

Where “and” joins values, the source holds several entries; their conditions need not be identical. Identical values can stand only once. Inconclusive results are not listed. The source holds several records for some structures; these can differ, active in one and inactive in another. Calls of active or inactive are those of the source. Unless noted, the call rests on the fitted dose curve; in most records, active means well fitted curve in the direction sought with a large enough effect in the repeat runs; inconclusive means weak or mixed curves; inactive means no such curve, though single readings can be large; an effect the other way counts as inactive or inconclusive.

For `CC(C)(C)OOC(C)(C)CCC(C)(C)OOC(C)(C)C`, the Potency entry in [1], in assay [2], in assay [4] and in assay [5] was “inactive” each time. Further, the Potency in assay [3] was 68.6 µM (active).

Regarding `C=CC(=O)NC(C)(C)CC(C)=O`, the Potency entry in assay [1], in assay [2], in assay [4] and in assay [5] was “inactive” in each case. Further, in assay [3], the Potency was 54.5 µM (active).

For the compound `O=S(=O)(Cl)Cl`, the Potency entry in assay [1], in [2], in assay [3], in assay [4] and in assay [5] was “inactive” throughout.

Take `CCOC(=O)c1cncn1C(C)c1ccccc1` (centres undefined): the Potency result in assay [1], in [2], in assay [3] and in assay [5] was “inactive” throughout.

In the case of `COP(=O)(OC)OC(Br)C(Cl)(Cl)Br` (centres undefined), the Potency entry in assay [1], in assay [6] and in [5] was “inactive” in each case. In addition, the Potency in assay [2] was 30.7 µM (active) and 13.7 µM (active); in [3], 13.7 µM (active); in assay [7], 68.7 µM (active) and 61.1 µM (active).

Consider `COC1CC(=C(c2cccs2)c2cccs2)C[N+](C)(C)C1` (centres undefined), for which the Potency result in [1], in assay [4] and in assay [5] was “inactive” each time. Also, the values for the Potency in [2] and in assay [8] were 23.7 µM (active) and 29.8 µM (active), respectively.

For `O=C(O)c1cc(I)cc(I)c1I`, the Potency entry in assay [1], in assay [2], in assay [3], in assay [4] and in assay [5] was “inactive” throughout.

Turning to `CCCCC1C(=O)NC(=O)N(C2CCCCC2)C1=O` (centres undefined), the Potency result in assay [1], in assay [2], in assay [3], in [4] and in assay [5] was “inactive” throughout.

On to `O=C1c2ccccc2C(=O)N1SC(Cl)(Cl)Cl`, for which the Potency in [1] is 17.1 µM (active) and 13.8 µM (active); in [2], 603 nM (active) and 154 nM (active); in assay [3], 67.6 nM (active) and 109 nM (active); in [4] it was 2.71 µM (active) and 3.09 µM (active); in assay [5], 21.7 µM (active).

`COc1ccc(C(O)(c2cncnc2)C2CC2)cc1` (centres undefined): the Potency entry in [1], in assay [2], in assay [3], in assay [4] and in assay [5] was “inactive” each time.

As to `CC(C)(C)NCC(O)c1cc(Cl)c(N)c(C(F)(F)F)c1` (centres undefined), the Potency result in [1], in [2], in assay [8], in [4], in [9] and in [10] was “inactive” each time. Besides, the Potency result in [6], in assay [5] and in assay [7] was “inactive” throughout.

Consider `CN1C(=O)CN=C(c2ccccc2)c2cc([N+](=O)[O-])ccc21`, for which the Potency result in [1], in assay [2], in [3], in assay [4], in [10] and in assay [5] was “inactive” each time. Further, in assay [7], the Potency entry was “inactive”. Further, the Potency in [6] was 1.88 µM (active).

Consider `O=C(N[C@H]1CN2CCC1CC2)c1ccc2c(c1)OCCO2`, for which the Potency entry in [1], in [2], in [3], in assay [4], in [9] and in assay [10] was “inactive” throughout. Also, the Potency result in assay [6], in [5] and in assay [7] was “inactive” throughout.

For `O=C([O-])c1ccccn1.O=C([O-])c1ccccn1.O=C([O-])c1ccccn1.[Cr+3]`, the Potency entry in assay [1], in assay [2], in assay [3], in assay [4] and in [5] was “inactive” in each case.

With `CCOC(=O)NC(O)C(Cl)(Cl)Cl` (centres undefined), the Potency result in [1], in [2], in [3], in assay [4] and in [5] was “inactive” throughout.

Turning to `O=C(N/N=C/c1ccc([N+](=O)[O-])o1)c1cc([N+](=O)[O-])cc([N+](=O)[O-])c1O`, the Potency entry in [1], in [2] and in assay [8] was “inactive” each time.

`O=CC=O`: the Potency result in [1], in [2], in assay [9], in assay [10], in assay [6] and in [5] was “inactive” throughout. Further, the Potency entry in assay [7] is “inactive”. Also, the Potency result in assay [3] was “inactive and 49.9 µM (active)”.

As for `CN(C)C(=O)Nc1cccc(OC(=O)NC(C)(C)C)c1`, the Potency result in [1], in assay [2], in assay [8], in assay [4] and in assay [5] was “inactive” throughout.

`CC(C)c1ccc(NC(=O)N(C)C)cc1`: the Potency result in assay [1], in assay [2], in [4] and in [5] was “inactive” throughout. Further, the Potency in assay [3] is 68.5 µM (active).

Take `OCCSSCCO`: the Potency result in assay [1], in assay [2], in [3] and in assay [5] was “inactive” throughout.

As to `CN1CC[C@]23c4c5ccc(O)c4O[C@H]2[C@@H](O)CC[C@H]3[C@H]1C5`, the Potency result in assay [1], in [2], in assay [8], in assay [4] and in assay [5] was “inactive” each time.

Take `CN(C)N`: the Potency result in assay [1], in assay [2], in assay [3], in assay [4], in assay [9] and in assay [10] was “inactive” throughout. The Potency entry in [6], in [5] and in assay [7] was “inactive” in each case.

`O=C(O)C(Cl)(Cl)Br`: the Potency entry in assay [1], in [2], in [3], in assay [4] and in assay [5] was “inactive” each time.

Take `CC1(C)CC(=O)CC(C)(C)N1[O]`: the Potency result in assay [1], in [2], in [3] and in assay [5] was “inactive” in each case.

Regarding `CCCCCCCCCCCCCCCl`, the Potency result in [1], in [2], in [3], in assay [4] and in assay [5] was “inactive” throughout.

Take `ClCc1ccccc1Cl`: the Potency result in assay [2], in assay [3], in assay [8], in assay [4], in assay [9] and in [6] was “inactive” each time. The Potency entry in assay [5] and in assay [7] was “inactive” throughout.

Consider `c1ccc2c(c1)sc1ccccc12`, for which the Potency result in assay [1], in [2], in [4] and in assay [5] was “inactive” each time.

Consider `O=C(O)CCCOc1ccc(Cl)cc1Cl`, for which the Potency result in [1], in assay [4], in assay [6], in assay [5] and in assay [7] was “inactive” in each case.

For the compound `O=S(=O)(c1ccccc1)c1ccccc1`, the Potency entry in assay [1], in assay [3], in [8], in assay [4] and in assay [5] was “inactive” throughout.

Take `CC(C)c1ccc(OP(=O)(Oc2ccc(C(C)C)cc2)Oc2ccc(C(C)C)cc2)cc1`: the Potency result in assay [1] and in assay [4] was “inactive” in each case. Also, the Potency in [3] was 61.6 µM (active) and 27.3 µM (active); in assay [8], 69.1 µM (active) and 54.5 µM (active) and 21.7 µM (active).

On to `C=CC(C)(CCC=C(C)C)OC(=O)c1ccccc1N` (centres undefined), for which the Potency entry in [1] and in assay [5] was “inactive” in each case.

Consider `CCOP(=S)(OCC)Oc1ccc(S(C)=O)cc1` (centres undefined), for which the Potency entry in assay [1] and in assay [5] was “inactive” in each case.

On to `CCCN(CCOc1c(Cl)cc(Cl)cc1Cl)C(=O)n1ccnc1`, for which the Potency is 27.3 µM (active) in assay [2]; 31.3 µM (active) and 30.6 µM (active) in assay [3]; 49.6 µM (active) and 27.3 µM (active) in [8]; 25.1 µM (active) in assay [4]. Besides, the Potency result in assay [5] is “inactive”.
